# Source: PubChem BioAssay (National Center for Advancing Translational Sciences (NCATS))
# Compounds with a hit are over-represented: about 9% of the library has one in this group of screens.
# JMJD2A Tudor inh: JMJD2A Tudor domain (human) inhibition; AlphaScreen JMJD2A-Tudor / H3K4me3 peptide binding; Potency, µM (doses to about 114 µM), for inactives: at the top dose activity change, negative = inhibition, actives largely listed as inhibitors; 390,000 compounds, 4.4% hits; further: on the % scale 0 is the no-effect control and ±100 the full control effect; nearly all actives have a fitted effect of over 50% in size
# PLK1 PBD inh: blocks phosphopeptide binding to human PLK1 polo-box domain; P53350; Plk1 PBD binding of FITC phosphopeptide, fluorescence polarization; Potency, µM, inactives show max response, negative = inhibition, usual class: inhibitors; 360,000 compounds, 2.8% hits; further: series mostly up to about 57 µM; on the % scale 0 is the no-effect control and ±100 the full control effect; nearly all actives have a fitted effect of over 65% in size
# BAZ2B block: BAZ2B (human) inhibition. AlphaScreen BAZ2B-H3K14Ac peptide displacement. AID 504333. 360,000 compounds, 4.4% hits. Potency, µM (top dose mostly 114 µM), for the others: top-dose activity change, negative = inhibition, actives largely listed as inhibitors. Q9UIF8; further: on the % scale 0 is the no-effect control and ±100 the full control effect; nearly all actives have a fitted effect of over 60% in size
#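 Compounds, titrated to a top concentration of 110 uM, were incubated 30 min at room temperature with preformed BAZ2B/acetyl-K14 H3 peptide complex (50 nM each). Proximity signal was measured by AlphaScreen after 20 min with beads.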
# HP1b binding inh: inhibitors of HP1-beta chromodomain binding to methylated histone tails; P83916; AlphaScreen HP1-beta / biotin-H3K9me3 peptide binding; Potency, µM (top dose mostly 114 µM), for the others: at the highest dose activity change, negative = inhibition, hits mostly inhibitors; 390,000 compounds, 0.56% hits; AID 540317; further: nearly all actives have a fitted effect of over 70% in size
# Target sequence (P83916 whole entry, looked up): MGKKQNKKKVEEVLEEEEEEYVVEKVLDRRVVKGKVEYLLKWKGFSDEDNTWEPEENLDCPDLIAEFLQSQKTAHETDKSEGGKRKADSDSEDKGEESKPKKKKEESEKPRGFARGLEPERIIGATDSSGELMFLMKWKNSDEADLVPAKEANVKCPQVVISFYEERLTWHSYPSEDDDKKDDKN
#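 HP1-beta protein (50 nM final) preincubated 30 min at room temperature with biotinylated H3(1-18)K9me3 peptide (50 nM) in PBS pH 7.4, 0.01% Tween-20, then compound added for 30 min. AlphaScreen streptavidin donor/nickel chelate acceptor beads (10 ug/mL final), 30 min dark, luminescence read.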
# G9a block: inhibitors of human histone lysine methyltransferase G9a; Q96KQ7; Potency, µM (doses to about 102 µM), for inactives: top-dose activity, negative = inhibition, most hits filed as inhibitors; G9a H3K9 monomethylation, AlphaScreen, 2 h; 350,000 compounds, 8.8% hits; further: on the % scale 0 is the no-effect control and ±100 the full control effect; nearly all actives have a fitted effect of over 75% in size
# Target sequence (Q96KQ7 913-1193 limits assumed): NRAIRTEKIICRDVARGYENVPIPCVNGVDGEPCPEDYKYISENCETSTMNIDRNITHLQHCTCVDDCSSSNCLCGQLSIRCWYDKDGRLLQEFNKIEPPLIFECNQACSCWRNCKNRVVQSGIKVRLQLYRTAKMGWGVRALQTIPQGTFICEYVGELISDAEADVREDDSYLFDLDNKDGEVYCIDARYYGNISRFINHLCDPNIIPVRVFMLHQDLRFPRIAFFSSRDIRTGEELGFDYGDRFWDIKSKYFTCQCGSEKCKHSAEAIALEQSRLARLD
#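 Quantitative HTS format: methyltransferase activity on a biotin-tagged H3K9 peptide is measured by AlphaScreen, using a rabbit anti-monomethyl-H3K9 antibody with streptavidin donor and anti-IgG acceptor beads. Final levels are 20 nM enzyme, 500 nM peptide, 20 uM SAM; 2 h RT.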
# 12-LOX inh: inhibitors of human 12S-lipoxygenase ALOX12; P18054; purified 12hLO, xylenol orange hydroperoxide absorbance; Potency, µM (titrated, usually from 108 µM), for the others: at the top dose activity change, negative = inhibition, hits mostly inhibitors; 580,000 compounds, 1.1% hits; further: on the % scale 0 is the no-effect control and ±100 the full control effect
#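 Purified human 12hLO at 150 nM in 25 mM Hepes, 0.01% Triton X-100, pH 7.0, preincubated 15 min at room temperature with compound. Reaction started with 40 uM arachidonic acid, 30 min at room temperature. Hydroperoxide measured by Fe-xylenol orange, 573/405 nm absorbance ratio.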
# * marks the source's active call; other numbers are inactive results; ? = inconclusive; / = no result given; ! = not active in a repeat; [ ] = remark or other dose. The call rests on the fitted dose curve; in most records, active means well fitted curve in the direction sought with a large enough effect; inconclusive means small, poorly fitted or top-dose-only effect, or another doubt; inactive means no such curve, though single readings can be large; an effect the other way counts as inactive or inconclusive. Potency means the concentration at half of the fitted maximal effect.
SMILES,JMJD2A Tudor inh,PLK1 PBD inh,BAZ2B block,HP1b binding inh,G9a block,12-LOX inh
S=c1[nH]c2ccccc2[nH]1,?,-17%,-12%,-5%,13µM*,-22%
COc1cccc(-n2c(/C=C/c3ccc(O)c(O)c3)nc3ccccc3c2=O)c1,?,65%,?,-17%,45µM*,32µM*
ClCCN1CCCC1,/,/,/,/,/,-59%
Clc1ccccc1CN1CCN(c2ccccc2)CC1,3.5µM*,-4%,50µM*,?,?,0.89µM*
CN1C(=O)N(C)C(=O)C2(Cc3cc([N+](=O)[O-])ccc3N(C)C2c2ccccc2)C1=O (stereo unspecified),-9%,-14%,-5%,21%,?,-2%
N#Cc1cc2c(nc1SCC(=O)Nc1ccc(Cl)cc1)C1CCN2CC1,3%,-6%,4%,35%,-2%[59 µM],12%
S=c1[nH]nc(-c2ccco2)n1/N=C/c1cccs1,40µM*,-15%,-33%,-9%,1.3µM*,?
CN(C(=O)Oc1ccc(F)cc1)c1ccccc1,8%,-5%,-5%,29%,13%,17%
O=C1CC(N2CC2)C(=O)N1c1ccccc1 (stereo unspecified),/,-16%,/,/,/,-5%
Cn1cccc1/C=C1/C(=O)NC(=O)N(C(C)(C)C)C1=O,-25%,-10%,-13%,12%,9%[12.7 µM],-20%
C(#CCN1CCCCC1)COCc1ccccc1,-5%,-7%,-14%,49%,/,4%
COc1ccc2c(c1)CC1(CN2C)C(=O)NC(=O)N(CCc2ccccc2)C1=O (stereo unspecified),-32%,-21%,?,38%,11µM*,40µM*
O=C(N/N=C/c1c(O)n(Cc2ccco2)c(=O)[nH]c1=O)c1ccccc1,79µM*,-18%,79µM*,27%,/,0%
O=C(N/N=C/c1c(O)n(CCc2ccccc2)c(=O)[nH]c1=O)c1ccccc1O,?,4%,-38%,33%,71µM*,?
C[C@]12C=CC(=O)C=C1CCC1C2=CC[C@]2(C)[C@@H](C(=O)CN3CCN(c4cc(N5CCCC5)nc(N5CCCC5)n4)CC3)CC[C@@H]12 (stereo partly specified),/,/,/,/,40µM*,/
CC(C)c1ccc(C(O)P(=O)(OCc2ccccc2)c2ccc(N(C)C)cc2)cc1 (stereo unspecified),?,4%,?,-3%,6%,?
COCC(=O)N1[C@@H]2Cn3c(ccc(Br)c3=O)[C@H]1[C@@H](C(=O)OC)[C@@H]2CO,/,/,/,/,/,-26%
Cc1ccsc1C(=O)N1[C@H]2CC[C@@H]1c1cnc(-c3ccc(F)cc3)nc1C2,/,/,/,/,/,25%
Nc1ccc2cc(Br)ccc2c1,?,-21%,/,?,50µM*,?
Nc1nc(N)c2cnnn2n1,-3%,3%,/,10%[57 µM],/,4%
O=[N+]([O-])c1ccc(O[C@@H]2O[C@H](CO)[C@@H](O)[C@H](O)[C@H]2F)c([N+](=O)[O-])c1,/,/,/,/,24µM*!,/
COc1ccccc1N1CCN(Cc2cccc(OC)c2O)CC1,?,?,50µM*,15%,45µM*,?
COc1cc2c3cc1Oc1cc(ccc1O)C[C@@H]1c4c(cc(OC)c(O)c4Oc4cccc(c4)C[C@H]3N(C)CC2)CC[N+]1(C)C,/,/,/,/,-1%[21.5 µM],/
CCCc1nc2ccccc2c(=O)n1-c1cccc(OC)c1,-3%,-10%,5%,24%,25%,-18%
O=C1NC(=O)C(=Cc2ccc3ccccc3c2)C(=O)N1,-19%,4.2µM*,-2%,37%,-40%[12.7 µM],?
SMILES,JMJD2A Tudor inh,PLK1 PBD inh,BAZ2B block,HP1b binding inh,G9a block,12-LOX inh
Cn1c(SCC(=O)N2CCOCC2)nnc1-c1cccc(NC(=O)c2ccccc2)c1,89µM*,-12%,/,14%,10µM*,8%
C=CCN1CCc2cccc3c2[C@H]1Cc1ccc(O)c(O)c1-3,16µM*,38µM*,?,35µM*,0.53µM*,7.9µM*
Cc1c(C(c2ccc(Cl)cc2Cl)c2c(O)c3ccccc3oc2=O)c(=O)n(-c2ccccc2)n1C (stereo unspecified),-3%,2%,-15%,77%,1%[59 µM],-9%
S=c1[nH]nc(-c2ccco2)n1-c1cccc2ccccc12,40µM*,-25%,-6%,13%,?,?
COc1ccc(Br)cc1CNCCc1ccc2c(c1)OCO2,25µM*,-7%,/,?,/,?
COc1ccccc1N1CCN(Cc2c(F)cccc2F)CC1,-27%,-7%,-27%,15%,3%[12.7 µM],-19%
Cn1c(=O)cc(OCC(=O)N2CCN(C3CCCCC3)CC2)c2ccccc21,-19%,-10%,6%,30%,-1%[59 µM],4%[57.4 µM]
Cc1ccc(-c2n[nH]c(=S)n2-c2ccccc2)cc1,20µM*,-18%,10%,2%,1.3µM*,-47%
Cn1c(O)c(C=NCCCCCCCCCCC(=O)O)c(=O)n(C)c1=O,-4%,-17%,-1%,44%,-50%,4%
COc1ccccc1NC(=O)Oc1cccc(OC(=O)c2ccccc2)c1,-13%,-3%,-9%,25%,71µM*,-13%
CNCCc1cnc[nH]1,/,/,/,/,21%[59 µM],?
COc1ccc(CN2C(=O)CC(=O)NC2=S)cc1,-11%,-17%,?,30%,71µM*,45µM*
CP(=O)(Nc1ccc(Cl)cc1)c1nc2c(s1)CCCC2 (stereo unspecified),-14%,-26%,-19%,33%,40µM*,9%
Cc1cccc(OCCCn2c(=O)oc3ccccc32)c1,60%,-2%,47%,119%,51%[12.7 µM],9%
CN1CCc2nc(SCc3ccccc3Br)c(C#N)cc2C1,?,-16%,-33%,40%,18µM*,3%
O=c1[nH]c(=S)[nH]c(O)c1N=Nc1ccc(SC(F)F)cc1,-25%,11µM*,-31%,-23%,45µM*,?
CCCc1[nH][nH]c(=O)c1C(c1ccccc1)C(C#N)C#N (stereo unspecified),-27%,12µM*,5%,30%,?,-22%
N#CCCn1cc(C(=O)Nc2ccc([N+](=O)[O-])cc2)c(-c2ccccc2)n1,-9%,1%,-22%,26%,30%[12.7 µM],-2%
C=CC[C@@H](C)CC(=O)C(CCCN=[N+]=[N-])SOOc1ccccc1 (stereo partly specified),66%,-8%,44%,103%,-10%[2.33 µM],-5%
